From the antibiotic and cytotoxicity screens of Wong et al. (2023) come the findings set out here.

Among all 39,000 compounds or so, about 3,300 (8.5%) were called active. For the sample, actives were picked, then their nearest neighbours and some compounds at random.

This test has as its system HepG2. The test is described as follows: cytotoxicity call (relative viability < 0.9). The following applies: 10 µM.
As for `C[C@H](CO)N1C[C@H](C)[C@@H](CN(C)Cc2ccc3c(c2)OCO3)Oc2ccc(NC(=O)Nc3cccc4ccccc34)cc2C1=O`, the cytotoxicity call was “inactive”.
With `C[C@@H]1CN([C@H](C)CO)C(=O)c2cccc(NC(=O)c3nc4ccccc4s3)c2O[C@@H]1CN(C)Cc1ccc(Oc2ccccc2)cc1` the entry was “inactive”.
For the molecule `Cc1ccc(S(=O)(=O)N(C)C[C@H]2Oc3cc(C#Cc4ccccc4)ccc3S(=O)(=O)N([C@H](C)CO)C[C@@H]2C)cc1`, the cytotoxicity call is “inactive”.
For `COc1cccc(NC(=O)N[C@@H]2C=C[C@H](CC(=O)N3CCN(C)CC3)O[C@H]2CO)c1`, the cytotoxicity call was “inactive”.
In the case of `O=C(Cc1cccs1)N1c2ccccc2Sc2ccccc21` it was “active”.
In the case of `C[C@@H]1CN([C@@H](C)CO)C(=O)Cc2cc(NC(=O)Nc3ccccc3)ccc2O[C@@H]1CN(C)Cc1ccc(Cl)c(Cl)c1` it was “active”.
`C[C@H]1CN([C@@H](C)CO)C(=O)c2cccc(NC(=O)C3CCOCC3)c2O[C@@H]1CN(C)S(=O)(=O)c1ccc(F)cc1`: the cytotoxicity call is “inactive”.
As to `C[C@H]1CN([C@@H](C)CO)C(=O)Cc2cc(NS(=O)(=O)c3cn(C)cn3)ccc2O[C@H]1CN(C)S(=O)(=O)c1ccc(F)cc1`, the cytotoxicity call is “inactive”.
With `C[C@H](CO)N1C[C@H](C)[C@H](CN(C)CC2CCCCC2)OCCCC[C@H](C)Oc2ccc(NC(=O)Nc3ccc(F)cc3)cc2C1=O` the entry was “active”.
With `C[C@@H]1CCCCO[C@@H](CN(C)Cc2ccc(C(F)(F)F)cc2)[C@@H](C)CN([C@H](C)CO)C(=O)c2cc(NC(=O)NC3CCCCC3)ccc2O1` the entry was “inactive”; with `COCC#Cc1ccc([C@H]2[C@@H](CO)N3C(=O)CN(C(=O)C4CCOCC4)C[C@@H]23)cc1`, “inactive”; with `CN1CCN(C(=O)CC#N)CC1`, “inactive”.
In the case of `COc1ccc(CN(C)C[C@H]2Oc3ccc(NC(=O)Nc4cccc5ccccc45)cc3CC(=O)N([C@@H](C)CO)C[C@H]2C)cc1`, the cytotoxicity call is “active”.
Turning to `C[C@H](CO)N1C[C@H](C)[C@H](CN(C)S(C)(=O)=O)Oc2ccc(NS(=O)(=O)c3ccc(Cl)cc3)cc2C1=O`, the cytotoxicity call is “inactive”.
In the case of `COc1ccc(COC[C@]23NC(=O)N[C@H](c4ccccc4O2)[C@H]3COC(=O)NCCCCCC(=O)NO)cc1`, the cytotoxicity call is “inactive”.
For the molecule `Cc1cc(N)c2ccccc2[n+]1CCCCCCCCCC[n+]1c(C)cc(N)c2ccccc21.[Cl-].[Cl-]`, the cytotoxicity call was “active”.
Take `COc1ccc(NC(=O)Nc2ccc3c(c2)C(=O)N([C@@H](C)CO)C[C@H](C)[C@H](CN(C)C(=O)C2CCCCC2)OCCCC[C@@H](C)O3)cc1`: the cytotoxicity call was “inactive”.
As to `CC(=O)N(O)CCC[C@H]1NC(=O)CNC(=O)CNC(=O)CNC(=O)[C@@H](CCCN(O)C(C)=O)NC(=O)[C@@H](CCCN(O)C(C)=O)NC1=O`, the cytotoxicity call is “inactive”.
Regarding `C#Cc1cnc(OC)cn1`, the cytotoxicity call is “inactive”.
With `C[C@]12C(=O)N(CCCCCO)[C@@H]3C(=O)N(c4ccc(Cl)cc4)CC=C[C@]31O[C@@H]1/C=C\CCCOC(=O)[C@H]12` the entry was “inactive”.
As to `C[C@@H]1CCCCO[C@@H](CN(C)CC2CCCCC2)[C@H](C)CN([C@H](C)CO)C(=O)c2cc(NC(=O)C3CCCCC3)ccc2O1`, the cytotoxicity call was “inactive”.
Take `C[C@@H]1CCCCO[C@H](CN(C)C(=O)NC2CCCCC2)[C@H](C)CN([C@H](C)CO)C(=O)c2cc(NC(=O)Nc3ccc(C(F)(F)F)cc3)ccc2O1`: the cytotoxicity call is “inactive”.
With `C[C@@H]1CN([C@@H](C)CO)C(=O)Cc2cc(NC(=O)C3CC3)ccc2O[C@@H]1CN(C)C(=O)Nc1ccccc1` the entry was “inactive”.
For the molecule `C[C@@H]1CN([C@@H](C)CO)C(=O)c2cccc(NC(=O)Nc3cccc4ccccc34)c2O[C@@H]1CN(C)Cc1ccc(C(=O)Nc2ccccc2N)cc1`, the cytotoxicity call was “inactive”.
With `C[C@@H]1CN([C@H](C)CO)C(=O)c2cc(NC(=O)Nc3ccc(F)cc3)ccc2O[C@H]1CN(C)Cc1ccc(Oc2ccccc2)cc1` the entry was “active”.
With `NCCN1CCOCC1` the entry was “inactive”.
Consider `C[C@@H]1CCCCO[C@H](CN(C)C(=O)Nc2ccc(F)cc2)[C@@H](C)CN([C@@H](C)CO)C(=O)c2cc(NS(=O)(=O)c3ccc(F)cc3)ccc2O1`, for which the cytotoxicity call is “active”.
As for `CC(C)(C)[S@](=O)N1Cc2cc(C(=O)NCc3ccc4c(c3)OCO4)nc(-c3cccc(-c4ccncc4)c3)c2[C@@H]1CCO`, the cytotoxicity call is “inactive”.
Regarding `C[C@@H]1CCCCO[C@H](CN(C)C(=O)Nc2cccc3ccccc23)[C@H](C)CN([C@@H](C)CO)C(=O)c2cc(NS(=O)(=O)c3cn(C)cn3)ccc2O1`, the cytotoxicity call was “inactive”.
With `C[C@@H]1CN([C@@H](C)CO)C(=O)c2cccc(NC(=O)Nc3cccc4ccccc34)c2O[C@H]1CN(C)S(=O)(=O)c1ccc(OC(F)(F)F)cc1`, the cytotoxicity call is “active”.
With `C[C@@H]1CN([C@H](C)CO)C(=O)Cc2cc(NC(=O)Cc3ccccc3)ccc2O[C@@H]1CN(C)S(=O)(=O)c1ccccc1` the entry was “inactive”; with `C[C@@H]1CCCCO[C@@H](CN(C)CC2CCCCC2)[C@@H](C)CN([C@H](C)CO)C(=O)c2cc(NC(=O)Cc3ccccc3)ccc2O1`, “inactive”.
With `COc1ccc(NC(=O)Nc2ccc3c(c2)CC(=O)N([C@H](C)CO)C[C@H](C)[C@@H](CN(C)Cc2ccc(C(F)(F)F)cc2)O3)cc1` the entry was “inactive”; with `COc1ccc2nc(S(=O)Cc3ncc(C)c(OC)c3C)[nH]c2c1` (stereo unspecified), “inactive”; with `C[C@@H]1CN([C@@H](C)CO)C(=O)c2cc(NS(=O)(=O)c3cccs3)ccc2O[C@@H]1CN(C)Cc1ccc(-c2ccccc2)cc1`, “inactive”.
In the case of `Cc1noc(C)c1NC(=O)N(C)C[C@@H]1Oc2ccc(NC(=O)C3CC3)cc2CC(=O)N([C@@H](C)CO)C[C@H]1C` it was “inactive”; in that of `C[C@@H]1CN([C@H](C)CO)C(=O)c2cccc(NC(=O)c3ccncc3)c2O[C@H]1CN(C)S(=O)(=O)c1ccc(F)cc1`, “inactive”.
In the case of `COc1ccc(NC(=O)Nc2ccc3c(c2)C(=O)N([C@@H](C)CO)C[C@@H](C)[C@@H](CN(C)Cc2ccc(C(=O)O)cc2)OCCCC[C@@H](C)O3)cc1`, the cytotoxicity call was “inactive”.
With `COCC#Cc1ccc2c(c1)O[C@@H](CN(C)S(=O)(=O)c1ccc(C)cc1)[C@H](C)CN([C@@H](C)CO)S2(=O)=O` the entry was “inactive”; with `C[C@@H]1CN([C@H](C)CO)C(=O)Cc2cc(NC(=O)Nc3ccc(C(F)(F)F)cc3)ccc2O[C@H]1CN(C)Cc1ccc(C(F)(F)F)cc1`, “inactive”; with `C[C@@H]1CN([C@@H](C)CO)C(=O)c2cccc(N(C)C)c2O[C@@H]1CN(C)S(=O)(=O)c1ccc(Cl)cc1`, “inactive”.
Regarding `Cc1ccc(S(=O)(=O)Nc2cccc3c2O[C@@H](CN(C)Cc2ccc(-c4ccccc4)cc2)[C@@H](C)CN([C@@H](C)CO)C3=O)cc1`, the cytotoxicity call was “inactive”.
In the case of `Cc1ccc(CN)cc1Cl` it was “inactive”; in that of `CN1CCCC1c1cccnc1.O=C(O)C(O)C(O)C(=O)O.O=C(O)C(O)C(O)C(=O)O` (stereo unspecified), “inactive”; in that of `C[C@@H]1CN([C@@H](C)CO)C(=O)CCCn2nncc2CO[C@@H]1CN(C)C(=O)Nc1ccc(C(F)(F)F)cc1`, “inactive”.
With `Cc1nc2ccc([N+](=O)[O-])cc2s1` the entry was “inactive”.
In the case of `C[C@H]1CN([C@@H](C)CO)C(=O)c2cc(C#CCN(C)C)cnc2O[C@H]1CN(C)S(C)(=O)=O` it was “inactive”.
Consider `COc1ccc(C2=C(NC(=O)c3ccc(OC)cc3-c3cccc(OC)c3)C(=O)c3ccccc3C2=O)cc1`, for which the cytotoxicity call was “active”.
Consider `CNC(=O)CN1CCO[C@H]2CN(C(=O)C(C)C)C[C@@H]21`, for which the cytotoxicity call is “inactive”.
With `CC[C@@H](C)n1ncn(-c2ccc(N3CCN(c4ccc(OC[C@H]5CO[C@](Cn6cncn6)(c6ccc(Cl)cc6Cl)O5)cc4)CC3)cc2)c1=O` the entry was “active”; with `C[C@@H]1CN([C@@H](C)CO)S(=O)(=O)c2ccc(-c3cccnc3)cc2O[C@H]1CN(C)C(=O)c1cccc(F)c1`, “inactive”; with `C[C@H](CO)N1C[C@H](C)[C@@H](CN(C)C(=O)C2CC2)Oc2ncc(-c3ccc(C(=O)N(C)C)cc3)cc2C1=O`, “inactive”.
In the case of `C[C@@H]1CN([C@H](C)CO)C(=O)Cc2cc(N(C)C)ccc2O[C@@H]1CN(C)S(=O)(=O)c1cn(C)cn1` it was “inactive”; in that of `C[C@H]1CN([C@@H](C)CO)C(=O)c2cccc(NS(=O)(=O)c3cn(C)cn3)c2O[C@@H]1CN(C)C(=O)Nc1ccc(F)cc1`, “inactive”; in that of `C[C@@H]1CCCCO[C@@H](CN(C)C(=O)CCC(F)(F)F)[C@@H](C)CN([C@@H](C)CO)C(=O)c2cc(NS(=O)(=O)c3ccc(F)cc3)ccc2O1`, “inactive”.
`CCCC(=O)Nc1ccc2c(c1)C(=O)N(C)C[C@@H](OC)[C@@H](C)CN(Cc1ccc(-c3ccccn3)cc1)[C@H](C)CO2`: the cytotoxicity call was “inactive”.
In the case of `C[C@H](CO)N1C[C@H](C)[C@H](CN(C)C(=O)Nc2ccnc(N3CCOCC3)c2)OCc2cnnn2CCCC1=O` it was “inactive”.
Take `COc1cccc(NC(=O)N(C)C[C@H]2Oc3cc(C#Cc4ccncc4)ccc3S(=O)(=O)N([C@H](C)CO)C[C@@H]2C)c1`: the cytotoxicity call is “active”.
In the case of `O=C1C(O)=C(C2CCC(c3ccc(Cl)cc3)CC2)C(=O)c2ccccc21` (stereo unspecified) it was “active”; in that of `C[C@H]1CN([C@@H](C)CO)C(=O)c2cc(NS(=O)(=O)c3cccs3)ccc2O[C@H]1CN(C)S(=O)(=O)c1ccccc1`, “inactive”.
In the case of `C[C@@H]1CN([C@@H](C)CO)C(=O)c2cc(NS(=O)(=O)c3cccs3)ccc2O[C@@H]1CN(C)S(=O)(=O)c1cccs1` it was “inactive”.
With `C[C@@H]1CCCCO[C@@H](CN(C)C(=O)CCC(F)(F)F)[C@@H](C)CN([C@H](C)CO)C(=O)c2cc(NC(=O)Nc3ccc(F)cc3)ccc2O1` the entry was “inactive”.
Regarding `Nc1ccc(CCNc2ncnc3c2ncn3[C@@H]2O[C@H](CO)[C@@H](O)[C@H]2O)cc1`, the cytotoxicity call is “inactive”.
With `COc1ccccc1-c1cccc(-c2nc(C(=O)N3CCCCC3)cc3c2[C@@H](CCO)N([S@](=O)C(C)(C)C)C3)c1` the entry was “inactive”; with `CN(C)CCCNC(=O)C[C@@H]1CC[C@H]2[C@@H](COC[C@@H](O)CN2C(=O)c2cc(Cl)cc(Cl)c2)O1`, “inactive”; with `Cc1noc(C)c1NC(=O)Nc1ccc2c(c1)C(=O)N([C@H](C)CO)C[C@H](C)[C@H](CN(C)Cc1ccc3c(c1)OCO3)OCCCC[C@@H](C)O2`, “inactive”.
With `C[C@@H]1CCCCO[C@@H](CN(C)S(=O)(=O)c2cccs2)[C@H](C)CN([C@H](C)CO)C(=O)c2cc(NC(=O)Nc3ccccc3)ccc2O1` the entry was “active”; with `C[C@@H]1O[C@@H](O[C@H]2[C@H](Oc3cc(O)c(C(=O)CCc4ccc(O)cc4)c(O)c3)O[C@H](CO)[C@@H](O)[C@@H]2O)[C@H](O)[C@H](O)[C@H]1O`, “inactive”; with `COc1ccc(NC(=O)Nc2ccc3c(c2)C(=O)N([C@@H](C)CO)C[C@@H](C)[C@H](CN(C)S(C)(=O)=O)O3)cc1`, “inactive”.
With `COc1ccc(S(=O)(=O)Nc2ccc3c(c2)C(=O)N([C@@H](C)CO)C[C@@H](C)[C@@H](CN(C)CC2CCCCC2)OCCCC[C@H](C)O3)cc1` the entry was “active”; with `COc1ccc2c(O[C@H]3CCCC[C@@H]3OC)nccc2c1-n1ccnc1-c1c[nH]c2c(N)c(F)cc(C#N)c12`, “active”; with `C[C@@H]1CN([C@@H](C)CO)C(=O)CCCn2nncc2CO[C@H]1CN(C)C(=O)Nc1ccc2c(c1)OCCO2`, “inactive”.
